Consider 60 compounds from PubChem BioAssay AID2069 (Sanford-Burnham Center for Chemical Genomics, 2009).

One may read the inhibition as the change of the read-out against control, counted positive when it falls.

Out of some 1,200 compounds screened, about 210 (18%) were called active. No stated cut-off is given here; in the data, active means inhibition above about 30%; inactive means the rest. Only a sample is shown.

This assay is described as follows: HTRF signal interference by compounds, confirmation, artefact control for SUMOylation inhibitor project, biochemical, uHTS (AID 2069). Particulars: HTRF interference counterscreen, fluorescence, at 35 µM, hits give high values. (Time-resolved FRET reads energy transfer from a long-lived donor to a nearby acceptor.)
Regarding `CCN(C(=S)Nc1cc(S(=O)(=O)N2CCOCC2)ccc1Cl)c1cccc2ccccc12`, the inhibition was -26.1% (inactive). For `O=C(Nc1nnc(-c2ccccc2SCc2ccccc2F)s1)Nc1ccccc1F` the value was 0.75% (inactive).

For `CN(C)c1cc(N/N=C/c2ccccc2C(F)(F)F)nc(N(C)C)n1`, the inhibition is -2.9% (inactive). The figure for `Cc1ccc(-n2nc(C)c3c2OC(N)=C(C#N)C3c2ccc(C)o2)cc1` (stereo not given) is -11.4% (inactive).

With `O=C(O)c1ccc(N2N=C(c3ccccc3)CC2c2ccccc2)cc1` (stereo not given), the inhibition was 60.1% (active). For `Cc1ccc(C(=O)Nc2sc3c(c2C(=O)NCc2ccco2)CCCC3)cc1` the value was 29.9% (inactive); for `O=C(NCc1ccccc1)Nc1cccn(Cc2ccccc2F)c1=O`, -6.7% (inactive). The figure for `COc1ccc2c(c1)Cc1sc(NC(=O)c3ccccc3)nc1-2` is 13.9% (inactive); for `CN(c1ccccc1)c1cc(=O)[nH]c(=O)[nH]1` it is 0.55% (inactive); for `O=[N+]([O-])c1cc(CN2CCN(c3cccc(C(F)(F)F)c3)CC2)c2cccnc2c1O` it is -18.5% (inactive). For `Cc1nc2ccc(-c3nc4cc(N)ccc4o3)cc2[nH]1` the value was 54.3% (active); for `COc1ccc(NC(=O)C(=O)N/N=C\c2ccc(CNC(=O)C(=O)Nc3ccc(C)c(C)c3)o2)c(OC)c1`, 15.9% (inactive). For `COc1cccc(Cn2cccc(NC(=O)Nc3ccccc3C)c2=O)c1`, the inhibition was 0% (inactive). Consider `Cc1ccc(S(=O)(=O)c2cc3c(=O)n4ccccc4nc3n(Cc3ccco3)c2=N)cc1C`, for which the inhibition is 9.75% (inactive).

On to `Cc1ccc(-c2cc(-c3ccccc3O)nc(N/N=C/c3cccnc3)n2)cc1`, for which the inhibition was 52.2% (active).

On to `COc1cc(C)c2c(c1C=O)Oc1c(c(C)c(O)c3c1C(O)OC3=O)OC2=O` (stereo not given), for which the inhibition was 12.4% (inactive). Take `Cc1ccc(NC(=O)CN2C(=O)S/C(=C\c3ccc(-c4cccc(C(=O)O)c4C)o3)C2=O)cc1C`: the inhibition was 26.3% (inactive). The figure for `O=[N+]([O-])c1ccc(N2CCN(CCO)CC2)c2ncccc12` is -19.1% (inactive); for `O=C(CC1S/C(=N/N=C/C=C/c2ccccc2)NC1=O)Nc1ccc(Cl)c(Cl)c1` (stereo not given) it is -11.6% (inactive); for `O=C(O)c1cc(Cl)c(Cl)cc1C(=O)Nc1cccc2ncccc12` it is 2.4% (inactive). For `Nc1cccc2cnccc12` the value was 3.2% (inactive); for `CC1(OC(=O)c2cccs2)C(=O)C=C2C=C3CCCN3C=C2C1=O` (stereo not given), 7.4% (inactive).

With `Nc1c(N2CCOCC2)cc(Cl)c2nonc12`, the inhibition was 3% (inactive). The figure for `CC(=O)NC1C(=O)N(CCN2CCOCC2)c2ccc(Cl)cc21` (stereo not given) is 25.8% (inactive); for `COc1ccccc1CNC(=O)COC(=O)c1cc(-c2ccco2)nc2ccccc12` it is 12.6% (inactive). For `COC(=O)c1scc(C)c1NC(=O)C(Cl)c1ccccc1` (stereo not given) the value was 0.85% (inactive); for `COc1ccc2oc(=O)c(C(=O)NCC3CCCO3)cc2c1` (stereo not given), 40.9% (active). The figure for `Cc1ccc2oc(-c3ccc(C)c(NC(=O)Cc4cccs4)c3)nc2c1` is 22.6% (inactive); for `Brc1ccc(C2Nc3cccc4cccc(c34)N2)o1` it is -8.65% (inactive); for `O=C(NNc1cc(N2CCCC2)nc(N2CCCC2)n1)c1ccc([N+](=O)[O-])cc1` it is -2.1% (inactive).

As to `CCC(NC(=O)Cc1c(C)c2c(cc(C)c3c(C)c(C)oc32)oc1=O)C(=O)O` (stereo not given), the inhibition is 51.6% (active). `N#CCCN(Cc1cccnc1)C(=S)NC1CC2C=CC1C2` (stereo not given): the inhibition was -9.75% (inactive). For `O=C1C(=O)c2ccccc2C(O)=C1CCCCl` the value was -11.4% (inactive); for `COc1ccc(C2=NN(C(=O)c3cccs3)C(c3ccccc3O)C2)cc1` (stereo not given), 8.65% (inactive). For the compound `O=C(NCc1ccco1)Nc1ccc2snnc2c1`, the inhibition is 38.8% (active). With `O=C(N/N=C/c1cc(Cl)cc([N+](=O)[O-])c1O)c1ccccc1NS(=O)(=O)c1cccs1`, the inhibition was 39.8% (active). Turning to `CC1=C(C#N)C(=O)NC(=O)/C1=C/c1ccc(-c2ccc(S(N)(=O)=O)cc2)o1`, the inhibition was 19.2% (inactive). As for `CC1=NN(c2ccccc2)C(=O)/C1=C\c1ccc(Br)s1`, the inhibition was -10.7% (inactive). For `Fc1ccc(-c2ccnc3nc(N4CCOCC4)nn23)cc1` the value was 32.5% (active); for `CCCCNC(=O)Oc1c(Br)cc2sc(=O)oc2c1Br`, 7.5% (inactive); for `S=c1[nH]nc(-c2ccc(Cl)cc2)n1/N=C/C=C/c1ccco1`, -4.3% (inactive). For `Cc1c(C(=O)O)c(C(=O)O)nc2ccc(N3CCOCC3)cc12` the value was 7.75% (inactive); for `O=C(Cc1ccccc1)Nc1nnc(-c2ccco2)s1`, 13.9% (inactive).

Regarding `O=C1CC(c2ccco2)CC(O)=C1C=Nc1cc(Cl)ccc1Cl` (stereo not given), the inhibition was 1.35% (inactive). As for `N#Cc1c2nc3ccccc3nc2n2cc(NC(=O)c3ccc(F)cc3)ccc12`, the inhibition is 3% (inactive). For `O=C(Nc1cccnc1)c1cc2cc(Br)ccc2oc1=O` the value was -1.65% (inactive). On to `COC(=O)c1cccc(-c2ccc(C(c3c(C)[nH][nH]c3=O)c3c(C)[nH][nH]c3=O)o2)c1`, for which the inhibition is -4.3% (inactive). On to `CC1=NN(c2ccc(C(=O)O)cc2)C(=O)/C1=C\c1ccc(OC(=O)c2cccs2)cc1`, for which the inhibition was 12.1% (inactive).

In the case of `Cc1ccc(NC2=CC(=O)CC(c3ccco3)C2)c(N)c1` (stereo not given), the inhibition is 1% (inactive). For `Cc1ccc(C)c(OCC(=O)Nc2nonc2NC(=O)COc2cc(C)ccc2C)c1` the value was -13.6% (inactive); for `CCOC(=O)c1c(C)oc2c1c(C=NCCC(=O)O)c(O)c1ccccc12`, -7.35% (inactive). For `COc1ccc(-c2cc(-c3ccccc3)n3ncnc3n2)cc1`, the inhibition is 53.7% (active). For `O=[N+]([O-])c1ccccc1/C=C/C=N/n1c(-c2cc(-c3ccccc3)n[nH]2)n[nH]c1=S` the value was -4% (inactive); for `Cc1ccc(C(=O)NC(C)c2nc3ccccc3n2CC(=O)Nc2c(C)cc(C)cc2C)cc1` (stereo not given), 25.5% (inactive); for `O=C(COc1ccc2oc(-c3ccco3)cc(=O)c2c1)N1CCCCC1`, 39.8% (active). For `N#CC1=C(N)N2C(=C(C#N)C1c1ccc(Br)cc1)Nc1ccccc12` (stereo not given) the value was 7.05% (inactive); for `COC1=C(Nc2ccccc2OC)C(=O)c2ccccc2C1=O`, -37.9% (inactive); for `Cc1ccc(C2=NN(C(=O)CCC(=O)O)C(c3cn(-c4ccccc4)nc3-c3ccc(C)cc3)C2)cc1` (stereo not given), 23.6% (inactive). For `Cc1sc2nc3ccc(NCc4ccco4)nn3c(=O)c2c1C` the value was 44.4% (active). In the case of `Fc1ccc(-c2nc3cnccn3c2NC2CCCC2)cc1`, the inhibition is 57.9% (active).
